Key:
Assay in all cases: PBM binding z-score (relative to random genomic background probes); higher = stronger binding; sequences stand for … in GC…GCGATTGACAGCGTAGAATGAAGG
[1] = system: FXR:RXRa (NR concentration 270 nM, RXRa partner concentration 90 nM)
How it was run: (§1)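 Ligand-free nuclear receptor dimers were bound for 1 h to custom Agilent 4×180K protein-binding microarrays. Detection used antibodies against each partner (one per run). Binding z-scores rest on regression-normalized fluorescence, with random background probes as the reference.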

[2] = system: LXRa:RXRa (NR concentration 270 nM, RXRa partner concentration 90 nM)
How it was run: as §1

[3] = system: LXRa homodimer (NR concentration 270 nM)
How it was run: as §1

[4] = system: LXRb:RXRa (NR concentration 270 nM, RXRa partner concentration 90 nM)
How it was run: as §1

[5] = system: LXRb homodimer (NR concentration 270 nM)
How it was run: as §1

[6] = system: PPARa:RXRa (NR concentration 270 nM, RXRa partner concentration 90 nM)
How it was run: as §1

[7] = system: PPARg:RXRa (NR concentration 180 nM, RXRa partner concentration 90 nM)
How it was run: as §1

[8] = system: PPARg:RXRa 270nM:90nM, anti-RXR (NR concentration 270 nM, RXRa partner concentration 90 nM)
How it was run: as §1

[9] = system: PPARg:RXRa 30nM:10nM, anti-RXR (NR concentration 30 nM, RXRa partner concentration 10 nM)
How it was run: as §1

[10] = system: PPARg:RXRa 90nM:30nM, anti-RXR (NR concentration 90 nM, RXRa partner concentration 30 nM)
How it was run: as §1

[11] = system: PPARg:RXRa DBDmut IVT, anti-RXR (DBD mutation: RXRa K156A/R161A, NR concentration 270 nM, RXRa partner concentration 90 nM)
How it was run: as §1

[12] = system: PPARg:RXRa IVT, anti-PPARg (NR concentration 270 nM, RXRa partner concentration 90 nM)
How it was run: as §1

[13] = system: PPARg DBDmut:RXRa IVT, anti-PPARg (DBD mutation: PPARg1 K132A/R137A, NR concentration 270 nM, RXRa partner concentration 90 nM)
How it was run: as §1

[14] = system: PPARg DBDmut IVT, anti-PPARg (DBD mutation: PPARg1 K132A/R137A, NR concentration 270 nM)
How it was run: as §1

[15] = system: PPARg homodimer (NR concentration 180 nM)
How it was run: as §1

[16] = system: PXR:RXRa (NR concentration 270 nM, RXRa partner concentration 90 nM)
How it was run: as §1

[17] = system: PXR homodimer (NR concentration 270 nM)
How it was run: as §1

[18] = system: RARa:RXR (NR concentration 270 nM, RXRa partner concentration 90 nM)
How it was run: as §1

[19] = system: RARa homodimer (NR concentration 270 nM)
How it was run: as §1

[20] = system: RARb:RXRa (NR concentration 270 nM, RXRa partner concentration 90 nM)
How it was run: as §1

Sequence	PBM binding z-score [1]	PBM binding z-score [2]	PBM binding z-score [3]	PBM binding z-score [4]	PBM binding z-score [5]	PBM binding z-score [6]	PBM binding z-score [7]	PBM binding z-score [8]	PBM binding z-score [9]	PBM binding z-score [10]	PBM binding z-score [11]	PBM binding z-score [12]	PBM binding z-score [13]	PBM binding z-score [14]	PBM binding z-score [15]	PBM binding z-score [16]	PBM binding z-score [17]	PBM binding z-score [18]	PBM binding z-score [19]	PBM binding z-score [20]
TCTAGTTGGGCAAAGGTCACACACTCGAAATGCG	5.48	5.45	3.14	5.08	0.789	6.58	10.4	9.73	9.07	10.3	2.75	5.71	0.687	1.14	5.11	5.64	1.26	6.56	2.44	5.1
TCTGGTAGATCAAAGGTTAAGAAAGCCGAAGCCT	1.8	2.1	0.139	2.08	-0.305	3.73	6.37	6.52	5.92	6.95	1.47	2.16	-0.482	0.322	0.978	1.97	0.168	2.79	0.25	1.91
CCTTTCGGGTCACGAGGTTATAGCACGACGAGCG	6.94	4.87	0.634	4.2	0.882	6.42	7.34	6.75	2.96	5.52	3.85	5.47	3.53	2.42	2.82	4.93	0.795	6.44	0.862	4.99
CTAGCAAGGTGAACAAGGTCGTTGATTACTATTC	1.2	1.17	-0.0996	1.45	-1.03	2.39	0.843	1.3	0.0127	0.796	2.52	2.56	0.0933	-0.41	0.474	2.46	1.4	1.95	-0.493	2.15
CCTAGTTGGTCAGGAGATCACACACCGGATATGA	0.118	0.263	0.478	0.0659	0.414	0.215	1.01	0.651	0.236	0.432	0.463	0.766	0.576	0.266	1.26	0.215	0.728	0.415	1.34	0.518
CCCACTGGGGCATAAGGTTACCATAAGCCAGCCC	0.325	1.44	-0.234	0.476	-1.1	2.36	3.91	4.26	1.73	3.6	3.37	4.87	-0.75	-0.412	0.0588	0.0928	-0.684	1.07	-0.44	1.46
AACTCTAGGTAAAAGTTCAGTGAATCCCGAGGAT	1.13	1.42	1.21	0.973	0.00492	4.2	7.44	7.64	6.5	8.32	2.73	3.74	1.15	0.487	1.93	1.83	1.06	1.75	0.344	2.42

Source: the supplement of paper PMC6555819
